Bioassay records as filed in PubChem.
MsrA inh = inhibits bovine methionine sulfoxide reductase A; purified bovine MsrA, absorbance read-out; inhibition, % at 15.5 µM; 0.75% of 360,000 active; in the data active means inhibition above about 4.5%;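 further: 0% = vehicle wells with enzyme and 100% = reference inhibitor wells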
NadD inh = inhibitors of Staphylococcus aureus NadD. purified NadD enzyme, colorimetric absorbance read-out. inhibition, % at 20 µM. 0.78% of 360,000 active; in the data active means inhibition above about 26%
bovine MsrA act = bovine methionine sulfoxide reductase A activation. purified bovine MsrA, absorbance read-out. activation, % at 10.6 µM. 0.3% of 360,000 active. AID 602163; in the data active means activation above about 7.5%;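 further: 0% = vehicle and 100% = reference activator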
rCAG binder = r(CAG) repeat RNA binding. TO-PRO-1 dye displacement fluorescence. inhibition, % at 3 µM. 1.3% of 370,000 active;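 active means inhibition above the plate cutoff, the mean of all test compounds on that plate plus 3 SD, cut at about 35% in these data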;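 further: 0% = DMSO alone and 100% = 100 µM mitoxantrone as full dye displacement; higher means more dye released from RNA so lower well fluorescence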
DAGLB inh = diacylglycerol lipase beta (human) inhibition. 0.059% of 340,000 active. AID 504411. HEK293T DAGLB membrane lysate, EnzChek fluorogenic substrate. Q8NCG7. inhibition, % at 5.17 µM; in the data active means inhibition above about 34%;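 further: 0% = enzyme with vehicle and 100% = wells lacking enzyme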
Pemphigus Ab inh = human desmoglein-3 autoantibody binding inhibition | P32926 | DSG3-coupled beads, scFv-anti-DSG3-GFP binding, flow cytometry; active compounds read low | binding (percent of control), % at 10 µM | 0.48% of 310,000 active;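 active means binding more than 3 SD below its plate's average and above zero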;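 further: hits lower antibody fragment binding to DSG3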
NadD conf = NadD (S. aureus) inhibition, single concentration confirmation. shares compounds with NadD inh. purified S. aureus NadD, colorimetric enzyme assay. inhibition, % at 20 µM. 13% of 2,000 active; in the data active means inhibition mostly above about 42%, no sharp cut-off; inactive means mostly below about 42%
The depositor's hits bear a star. Shown are actives, neighbours in structure and some others; about 3.2% of the full set was active somewhere.

For CCOc1ccc(NC(=O)c2ccc(NC(=O)CSc3nc4ccccc4c(=O)[nH]3)cc2)cc1 the results were MsrA inh 0, NadD inh 43*, bovine MsrA act -7, rCAG binder 1, DAGLB inh 1, Pemphigus Ab inh 81* and NadD conf 7.
For Nc1ccccc1C(=O)NNC(=O)C(=O)/C=C(\O)c1ccccc1 the results were MsrA inh 1, NadD inh 72*, bovine MsrA act -4, rCAG binder 24, Pemphigus Ab inh 92 and NadD conf 73*.
Cc1ccc(-c2cc(-c3ccc4c(c3)OCO4)c(C#N)c(N)n2)o1 was read as MsrA inh 0, NadD inh 39*, bovine MsrA act -3, rCAG binder 11, DAGLB inh -6, Pemphigus Ab inh 90 and NadD conf 33.
C#CCSc1ncc(S(=O)(=O)c2ccccc2)c(=O)[nH]1 was read as MsrA inh 0, NadD inh 0, bovine MsrA act -4, rCAG binder 2, DAGLB inh 0 and Pemphigus Ab inh 100.
For N#CCn1cc(/C=N/NC(=O)c2cc3c(ccc4ccccc43)o2)c2ccccc21 the results were MsrA inh 4, NadD inh 31*, bovine MsrA act -6, rCAG binder 12, DAGLB inh -1, Pemphigus Ab inh 91 and NadD conf 24.
For Cc1ccc(-n2c(SCC(=O)Nc3ccccc3-c3ccccc3)nnc2-c2ccccn2)cc1 the results were rCAG binder 3.
`Cc1ccc(-c2nc(NC(=O)CSc3cc(C)c4ccccc4n3)ns2)cc1` gave MsrA inh 0, NadD inh 31*, bovine MsrA act 1, rCAG binder 2, DAGLB inh -2, Pemphigus Ab inh -0.3* and NadD conf 1.
For CC[C@]12c3[nH]c4cc(-c5ccco5)ccc4c3CCN1C(=O)[C@@H](CC(=O)NCC13CC4CC(CC(C4)C1)C3)C[C@@H]2C(=O)N1CCN(C(=O)c2ccco2)CC1 the results were MsrA inh 2, NadD inh 40*, bovine MsrA act -5, rCAG binder 17, DAGLB inh 9, Pemphigus Ab inh 99 and NadD conf 20.
Screening Nc1nonc1-n1nnc(C(=O)N/N=C/c2ccc(Br)cc2)c1CSC1=NCCS1 returned MsrA inh 1, NadD inh 32*, bovine MsrA act -2, rCAG binder 8, DAGLB inh -2, Pemphigus Ab inh 94 and NadD conf 28.
CC(C)C[C@@H](CN1CCC[C@H]1CN1C(=O)C(=O)NC[C@@H]1Cc1ccc(O)cc1)N1C[C@H](Cc2ccccc2)N(CC2CCCCCC2)C(=O)C1=O was read as MsrA inh 0, NadD inh 38*, bovine MsrA act -9, rCAG binder 13 and NadD conf 32.
For N=C1S/C(=C\c2cccc3ccccc23)C(=O)N1c1ccc(F)cc1 the results were MsrA inh 0, NadD inh 33*, bovine MsrA act -4, rCAG binder 7, DAGLB inh -1, Pemphigus Ab inh 90 and NadD conf 5.
`Cc1ccc(OCc2ccc(C(=O)Nc3nc4ccccc4n3Cc3ccccc3)o2)c([N+](=O)[O-])c1` gave MsrA inh -1, NadD inh 34*, bovine MsrA act 0, rCAG binder 2, DAGLB inh 0, Pemphigus Ab inh 94 and NadD conf 7.
Screening C=CCn1c(=NC(=O)c2ccc(S(=O)(=O)N3CCc4ccccc4C3)cc2)sc2cc(S(N)(=O)=O)ccc21 returned MsrA inh 3, NadD inh 32*, bovine MsrA act -7, rCAG binder 27, DAGLB inh -1, Pemphigus Ab inh 102 and NadD conf -4.
For Cc1ccc(C(=O)Nc2cccc3[nH]c(C(F)(F)F)nc23)cc1 the results were MsrA inh -1, NadD inh -6, bovine MsrA act -4, rCAG binder 3, DAGLB inh -5 and Pemphigus Ab inh 127.
`C=C(C)/C=C1/C(Cc2ccccc2)N(CC2CC2)C(=N)N1C(=O)OCc1ccccc1` (stereo not drawn) gave rCAG binder 1.
O=C(O)c1[nH]c2ccc(Cl)cc2c1CC(=O)N1CCN(C(=O)c2ccco2)CC1 was read as MsrA inh -1, NadD inh 1, bovine MsrA act -8, rCAG binder 26, DAGLB inh 0 and Pemphigus Ab inh 90.
C[C@@H]1COc2cccc(NC3CC3)c2S(=O)(=O)N1 was read as MsrA inh 0 and rCAG binder -1.
`O=C(COc1ccc(Cl)cc1Cl)Nc1ccccc1NS(=O)(=O)c1cccs1` gave MsrA inh 0, NadD inh 1, bovine MsrA act -12, rCAG binder 25, DAGLB inh 6 and Pemphigus Ab inh 92.
Screening COc1cc(OC)c2c(-c3ccccc3)cc(=O)oc2c1C(CC(=O)N1CCN(c2ccccc2)CC1)c1ccc(N(C)C)cc1 (stereo not drawn) returned MsrA inh 1, NadD inh 30*, bovine MsrA act 0, rCAG binder 15, DAGLB inh 4, Pemphigus Ab inh 100 and NadD conf 1.
`COc1ccc2oc(C(=O)Nc3nc(-c4ccccn4)cs3)c(C)c2c1` gave MsrA inh 2, NadD inh 34*, bovine MsrA act 0, rCAG binder 11, DAGLB inh -6, Pemphigus Ab inh 95 and NadD conf 2.
CC(C)=CCc1c(O)cc2c(=O)c3ccc(O)cc3oc2c1O was read as MsrA inh 0, NadD inh 3, bovine MsrA act -6, rCAG binder 33, DAGLB inh -3 and Pemphigus Ab inh 99.
`COc1ccc(N2CCN(C(=O)C3CCN(S(=O)(=O)c4ccc(F)cc4)CC3)CC2)cc1` gave MsrA inh 0, NadD inh 2, bovine MsrA act -7, rCAG binder -8, DAGLB inh -2 and Pemphigus Ab inh 97.
Cc1cccc(N2CC(C(=O)Nc3nnc(SCCC4OCCO4)s3)CC2=O)c1 (stereo not drawn) was read as MsrA inh 0, NadD inh 41*, bovine MsrA act -2, rCAG binder 18, DAGLB inh 8, Pemphigus Ab inh 104 and NadD conf 19.
For O=C(CSc1nc2ccccc2s1)Nc1ccc(N2CCOCC2)c(Cl)c1 the results were MsrA inh 0, NadD inh 11, bovine MsrA act -1, rCAG binder -1, DAGLB inh -6 and Pemphigus Ab inh 102.
